{"source": "PubChem BioAssay (Tox21)", "note": "Inconclusive results are not listed. Where a call stands in place of a potency, no number is given. Activity calls are given as the source filed them. Calls follow the shape of the dose curve; as a rule, active = well fitted activation curve with a large enough effect in the signal ratio in the repeat runs (not every such curve was filed as active); inconclusive = weak or mixed curves; inactive = flat fitted curve, though single readings scatter; the % refers to the signal ratio."}
{"assay": "p53 small molecule agonists, cell-based qHTS assay (AID 1963582)", "settings": "HCT-116 p53RE-bla reporter, beta-lactamase FRET ratio, 16 h; series mostly up to 66 µM", "description": "National Center for Advancing Translational Sciences [NCATS]\nDivision of Preclinical Innovation [DPI]\nU.S. Environmental Protection Agency [EPA]\nNational Institutes of Environmental Health Sciences [NIEHS]\nNational Toxicology Program [NTP]\nU.S. Food and Drug Administration [FDA]\np53, a tumor suppressor protein, is activated following cellular insult, including DNA damage and other cellular stresses. The activation of p53 regulates cell fate by inducing DNA repair, cell cycle arrest, apoptosis, or cellular senescence. The activation of p53, therefore, is a good indicator of DNA damage and other cellular stresses. […] The activation of the reporter gene under culture conditions can be detected by fluorescence intensity. This cell line was used to screen the Tox21 10K compound library in a 1536-well plate format and to identify agonists that activate the p53 signaling pathway.\nTox21 Assay Protocol Summary:\nThe p53RE-bla cells were dispensed at 4,000 cells/5 ul/well in 1536-well black wall/clear bottom plates using a Multidrop dispenser. After the assay plates were incubated at a 37 C/5% CO2 incubator for 5 hours, 23 nL of compounds dissolved in DMSO, positive controls or DMSO only was transferred to the assay plate by a pin tool. The plates were incubated at 37 C for 16 hours. After 1 uL of LiveBLAzerTM B/G FRET substrate was added using a Flying Reagent Dispenser, the plates were incubated at room temperature for 2 hours, and fluorescence intensity was measured by an Envision plate reader."}
{"smiles": "CC(Cc1ccccc1)NCc1ccccc1Cl", "note": "(stereo not given)", "Potency": "inactive"}
{"smiles": "CC1(C)C(C(=O)OC(C#N)c2cccc(Oc3ccccc3)c2)C1(C)C", "note": "(stereo not given)", "Potency": "inactive"}
{"smiles": "CC(=O)c1cc2c(cc1C)C(C)(C)C(C)CC2(C)C", "note": "(stereo not given)", "Potency": "inactive"}
{"smiles": "C[C@H](CN1CCOCC1)C(C(=O)N1CCCC1)(c1ccccc1)c1ccccc1", "Potency": "inactive"}
{"smiles": "CC(C(O)c1ccccc1)N(C)C/C=C/c1ccccc1", "note": "(stereo not given)", "Potency": "inactive"}
{"smiles": "CC(Cc1ccccc1)NCCCCl", "note": "(stereo not given)", "Potency": "inactive"}
{"smiles": "NCCCNCCCN", "Potency": "inactive"}
{"smiles": "CC[C@@H](CO)NC(=O)[C@@H]1C=C2c3cccc4c3c(cn4C)C[C@H]2N(C)C1", "Potency": "inactive"}
{"smiles": "CCCN(CCCl)c1c([N+](=O)[O-])cc(C(F)(F)F)cc1[N+](=O)[O-]", "Potency": "inactive"}
{"smiles": "ClCC(Cl)Cl", "Potency": "inactive"}
{"smiles": "CC(C)CC(C)N", "note": "(stereo not given)", "Potency": "inactive"}
{"smiles": "CN1C(=O)CN=C(c2ccccc2)c2cc([N+](=O)[O-])ccc21", "Potency": "inactive"}
{"smiles": "Clc1cccc(N2CCNCC2)c1", "Potency": "inactive"}
{"smiles": "OC(c1ccc(Cl)cc1)(c1ccc(Cl)cc1)C(Cl)(Cl)Cl", "Potency": "inactive"}
{"smiles": "CCOC(=O)/C=C(C)/C=C/C[C@@H](C)CCCC(C)C", "Potency": "inactive"}
{"smiles": "CCN(CC)CCOC(=O)C(C)(c1ccccc1)c1ccccc1", "Potency": "inactive"}
{"smiles": "CCOP(=S)(S)OCC", "Potency": "inactive"}
{"smiles": "CC(Cc1ccccc1)NCCn1cnc2c1c(=O)n(C)c(=O)n2C", "note": "(stereo not given)", "Potency": "inactive"}
{"smiles": "Cc1nnc2n1-c1sc(CCC(=O)N3CCOCC3)cc1C(c1ccccc1Cl)=NC2", "Potency": "inactive"}
{"smiles": "CCOP(=S)(OCC)Oc1nc(Cl)n(C(C)C)n1", "Potency": "inactive"}
{"smiles": "CC(C)(C)c1cc(O)ccc1O", "Potency": "inactive"}
{"smiles": "CC(C)CCCCCCCOC(=O)c1ccccc1C(=O)OCCCCCCCC(C)C", "Potency": "inactive"}
{"smiles": "CC(C)(C)C(=O)C(Oc1ccc(Cl)cc1)n1cncn1", "note": "(stereo not given)", "Potency": "inactive"}
{"smiles": "CN(C)c1ccc(N=Nc2ccccc2)cc1", "Potency": "inactive"}
{"smiles": "COC(=O)N(C(=O)N1COC2(C(=O)OC)Cc3cc(Cl)ccc3C2=N1)c1ccc(OC(F)(F)F)cc1", "note": "(stereo not given)", "Potency": "inactive"}
{"smiles": "CN(C)CCCCCCN(C)C", "Potency": "inactive"}
{"smiles": "CS(=O)(=O)c1ccc(C(=O)C2C(=O)CCCC2=O)c(Cl)c1COCC(F)(F)F", "Potency": "inactive"}
{"smiles": "CN(C)C(=O)Nc1cccc(OC(=O)NC(C)(C)C)c1", "Potency": "inactive"}
{"smiles": "O=C1CN2CCOC2(c2ccccc2Cl)c2cc(Cl)ccc2N1", "note": "(stereo not given)", "Potency": "inactive"}
{"smiles": "OC(c1ccc(Cl)cc1)(c1ccc(Cl)cc1)c1cccnc1", "Potency": "inactive"}
{"smiles": "COP(=S)(OC)Oc1c(Cl)cc(C)cc1Cl", "Potency": "inactive"}
{"smiles": "CNC(=O)Oc1cc(C)cc(C(C)C)c1", "Potency": "inactive"}
{"smiles": "c1ccc(C2CC2)c(OCC2=NCCN2)c1", "Potency": "inactive"}
{"smiles": "CCOP(=S)(Oc1cnc(C(C)(C)C)nc1)OC(C)C", "note": "(stereo not given)", "Potency": "inactive"}
{"smiles": "Cc1ccc2c(c1)C1CN(C)CCC1N2", "note": "(stereo not given)", "activation": "0% [at 13.5 µM] (inactive)"}
{"smiles": "CCOP(=S)(OCC)SCS(=O)(=O)C(C)(C)C", "Potency": "inactive"}
{"smiles": "CC(=O)O[C@H]1CC[C@@]2(C)C(=CC[C@@H]3[C@@H]2CC[C@]2(C)C(=O)CC[C@@H]32)C1", "Potency": "inactive"}
{"smiles": "BrCCCCCCBr", "Potency": "inactive"}
{"smiles": "C=CCOC(C)=O", "Potency": "inactive"}
{"smiles": "CN1C[C@@H](NS(=O)(=O)N(C)C)C[C@@H]2c3cccc4c3c(cn4C)C[C@H]21", "Potency": "inactive"}
